This test can be described thus: hepatitis C replication reporter changes, two-sided – Huh7 cells, luciferase reporter, HCV replication inhibitor project, primary screen (AID 1109).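 Also: huh7 hepatoma cells harbouring a luciferase neomycin HCV replicon reporter; luciferase luminescence as measure of HCV replicon replication; test concentration not given here.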 To be noted: Huh7 HCV replicon luciferase reporter, 48 h; higher = more signal. On the technique in general: In a reporter assay the amount or activity of a reporter protein is the signal.
As to `CO[C@H]1COC(=O)CC=C[C@H](C)[C@H](OC)COC(=O)[C@@H](C)NC(=O)CC=C[C@@H]1C`, the z-score was -2.14.
Next, `C#CCCCON=C1C[C@@H](O)[C@@H](O)[C@@H]2[C@@H]3C(=O)N([C@@H](C)c4ccccc4)C(=O)[C@@H]3CC[C@@H]12`: 1.14.
Next, `C=CC[C@@H]1C=C[C@H](ON=C(C)CCN2CCCc3nc(C)c(C)cc32)[C@@H](CO)O1`: -0.839; `CCOC(=O)[C@H](CC(C)C)NC(=O)CCC1CC(OC(=O)NCCc2ccc(F)cc2)CC2(CCCC(COC(=O)NCCOC)O2)O1` (stereo partly specified): -0.694.
Next, `CC(CCC(=O)OC[C@H]1O[C@H](C#Cc2ccccc2)C=C[C@@H]1Oc1ccc(C)cc1)=NOC[C@@H](C)[C@H](OCc1ccccc1)C(C)C`: -0.982; `COc1ccc(O[C@H]2C=C[C@@H](c3ccccc3)O[C@@H]2CO)cc1`: 0.231; `CCOC(=O)CCN1C(=O)[C@H]2[C@H]3[C@H](O)[C@H](O)CC(=NOCC(C)C)[C@@H]3CC[C@H]2C1=O`: -0.488.
With `CO[C@H]1COC(=O)[C@H](CCSC)NC(=O)CC=C[C@@H](C)[C@H](OC)COC(=O)[C@@H](OCc2ccccc2)C=C[C@@H]1C`, the z-score is -1.4.
The value for `CC(CCC(=O)OC[C@H]1O[C@H](C#Cc2ccccc2)C=C[C@@H]1Oc1ccc(C)cc1)=NO[C@@H](C)c1cc(-c2c(C)cc(C)cc2C)no1` was -0.824; that for `CC(C)[C@@H](OCc1ccccc1)[C@H](C)C=NO[C@H](C)c1cn([C@@H]2COC[C@H]2O)nn1` was -1.16; that for `CCOC(=O)CCN1C(=O)[C@H]2[C@H]3[C@H](O)[C@H](O)CC(=O)[C@@H]3CC[C@H]2C1=O` was -0.408.

For the origin of these results see PubChem BioAssay.
